# Measurements from the supplement of paper PMC10849652.
# About 7,900 targets were measured; listed, in parts, are those with a hit and a random draw of the rest. About 0.6% of all pairs of compound and target were hits. A number with no mark means an inactive call.
# Experiments:
# Experiment in all cases: log2 fold change, soluble protein after heating vs DMSO (PISA); higher = thermal stabilisation; K562 cells, 10 uM, 30 min; active = over 0.2 and 3.5 SD of the protein, either way, in both replicates (recomputed)
# IRAK-1-4 Inhibitor I = compound: C1COCCN1CCN2C3=CC=CC=C3N=C2NC(=O)C4=CC(=CC=C4)[N+](=O)[O-] [IRAK-1-4 Inhibitor I]
# In short: (§1)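 K562 cells (2×10^6 cells/mL) were treated with 10 μM compound for 30 min, and aliquots were heated for 3 min over 48°C-58°C. Pooled aliquots were extracted in PBS with 0.5% NP-40 at 4°C, and the supernatant after 21,000xg for 90 min was measured by TMTpro 16plex LC-MS/MS with channel sums equalised. Reported thermal stability, relative to control samples and from duplicates, is a log2 fold change.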
# ibrutinib = compound: C=CC(=O)N1CCC[C@@H](n2nc(-c3ccc(Oc4ccccc4)cc3)c3c(N)ncnc32)C1 [ibrutinib]
# In short: as §1
# [1] = compound: CC(=O)c1cnc2ccc(-c3cc(Cl)c(O)c(Cl)c3)nc2c1N[C@H]1CC[C@H](CN(C)C)CC1
# In short: as §1
# ralimetinib = compound: CC(C)(C)Cn1c(N)nc2ccc(-c3[nH]c(C(C)(C)C)nc3-c3ccc(F)cc3)nc21 [ralimetinib]
# In short: as §1
# [2] = compound: CC(C)(O)CC(=O)NCCn1ccc2ncnc(Nc3ccc(Oc4cccc(C(F)(F)F)c4)c(Cl)c3)c21
# In short: as §1
# [3] = compound: CC(C)C1=C2N=C(C=C(N2N=C1)NCC3=CC=CC=C3)NCCCCCCN
# In short: as §1
# [4] = compound: CC(C)C[C@@H](C=O)NC(=O)[C@H](CC(C)C)NC(=O)[C@H](CC(C)C)NC(=O)OCc1ccccc1
# In short: as §1
# pinometostat = compound: CC(C)N(C[C@H]1O[C@@H](n2cnc3c(N)ncnc32)[C@H](O)[C@@H]1O)[C@H]1C[C@@H](CCc2nc3cc(C(C)(C)C)ccc3[nH]2)C1 [pinometostat]
# In short: as §1
# [5] = compound: CC1=C(C(CC(=O)N1)C2=CC=C(C=C2)C(F)(F)F)C(=O)NC3=C(C=C4C(=C3)C=NN4)F
# In short: as §1
# [6] = compound: CC1=C(C2=C(C=C1)C(=O)C3=CC=CC=C3N2CCCN)C
# In short: as §1
# [7] = compound: CC1=C(C=C(C=C1)NC(=O)C2=CC(=CC=C2)C(C)(C)C#N)NC3=CC4=C(C=C3)N=CN(C4=O)C
# In short: as §1
# [8] = compound: CC1=C(C=C(C=C1)NC(=O)C2=CC(=CC=C2)N(C)C)NC(=O)C3=CC=C(C=C3)O
# In short: as §1
# [9] = compound: CC1=CC=C(C=C1)SC2=C3C=C(SC3=CN=C2)C(=O)N
# In short: as §1
# [10] = compound: CC1=NC(=CC=C1)C2=C(N=C(N2)C(C)(C)C)C3=CC4=NC=CN=C4C=C3
# In short: as §1
# Nexturastat A = compound: CCCCN(Cc1ccc(C(=O)NO)cc1)C(=O)Nc1ccccc1 [Nexturastat A]
# In short: as §1
# vemurafenib = compound: CCCS(=O)(=O)Nc1ccc(F)c(C(=O)c2c[nH]c3ncc(-c4ccc(Cl)cc4)cc23)c1F [vemurafenib]
# In short: as §1
# [11] = compound: CCCS(=O)(=O)Nc1ccc(F)c(C(=O)c2c[nH]c3ncc(Cl)cc23)c1F
# In short: as §1
# [12] = compound: CCCc1cc(C)[nH]c(=O)c1CNC(=O)c1cc(-c2ccnc(N3CCN(C)CC3)c2)cc2c1cnn2C(C)C
# In short: as §1
# givinostat = compound: CCN(CC)Cc1ccc2cc(COC(=O)Nc3ccc(C(=O)NO)cc3)ccc2c1 [givinostat]
# In short: as §1
# barasertib = compound: CCN(CCCOc1ccc2c(Nc3cc(CC(=O)Nc4cccc(F)c4)[nH]n3)ncnc2c1)CCOP(=O)(O)O [barasertib]
# In short: as §1
# Chain of UniProt Q969T4 (Q969T4 whole entry, looked up): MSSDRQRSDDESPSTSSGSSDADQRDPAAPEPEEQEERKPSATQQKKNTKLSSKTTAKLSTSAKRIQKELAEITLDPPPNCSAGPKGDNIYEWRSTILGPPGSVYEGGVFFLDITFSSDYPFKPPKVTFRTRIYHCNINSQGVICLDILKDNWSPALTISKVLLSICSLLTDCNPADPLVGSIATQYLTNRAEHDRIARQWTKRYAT
# Chain of UniProt Q86UV5 (Q86UV5 whole entry, looked up): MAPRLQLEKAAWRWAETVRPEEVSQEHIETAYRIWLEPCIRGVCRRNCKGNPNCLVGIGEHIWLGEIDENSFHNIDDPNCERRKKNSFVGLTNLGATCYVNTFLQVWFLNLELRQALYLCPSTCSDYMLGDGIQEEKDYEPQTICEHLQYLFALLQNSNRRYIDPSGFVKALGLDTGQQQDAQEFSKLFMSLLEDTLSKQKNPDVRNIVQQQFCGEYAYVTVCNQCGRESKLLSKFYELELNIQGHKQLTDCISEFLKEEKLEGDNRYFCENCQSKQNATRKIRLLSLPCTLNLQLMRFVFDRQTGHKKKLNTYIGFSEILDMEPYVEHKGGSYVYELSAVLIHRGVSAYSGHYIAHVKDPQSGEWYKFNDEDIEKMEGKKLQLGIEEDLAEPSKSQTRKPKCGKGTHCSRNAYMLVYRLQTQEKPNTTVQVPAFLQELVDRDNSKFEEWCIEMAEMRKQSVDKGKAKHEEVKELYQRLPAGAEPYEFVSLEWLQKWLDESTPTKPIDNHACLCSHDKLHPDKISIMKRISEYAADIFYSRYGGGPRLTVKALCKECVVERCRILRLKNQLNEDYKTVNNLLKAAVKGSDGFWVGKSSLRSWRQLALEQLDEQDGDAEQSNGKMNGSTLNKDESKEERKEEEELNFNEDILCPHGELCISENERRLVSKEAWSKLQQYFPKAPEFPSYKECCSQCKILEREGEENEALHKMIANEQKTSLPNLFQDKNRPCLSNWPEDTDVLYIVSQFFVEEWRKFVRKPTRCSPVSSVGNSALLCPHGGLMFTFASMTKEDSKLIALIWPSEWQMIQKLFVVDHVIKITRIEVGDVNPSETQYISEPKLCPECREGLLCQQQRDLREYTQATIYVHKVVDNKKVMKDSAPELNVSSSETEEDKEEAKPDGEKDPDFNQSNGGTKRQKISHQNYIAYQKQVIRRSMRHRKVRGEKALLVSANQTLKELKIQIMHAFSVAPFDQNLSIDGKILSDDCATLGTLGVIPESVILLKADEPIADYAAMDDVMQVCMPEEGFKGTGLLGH
# Chain of UniProt Q70CQ2 (Q70CQ2 whole entry, looked up): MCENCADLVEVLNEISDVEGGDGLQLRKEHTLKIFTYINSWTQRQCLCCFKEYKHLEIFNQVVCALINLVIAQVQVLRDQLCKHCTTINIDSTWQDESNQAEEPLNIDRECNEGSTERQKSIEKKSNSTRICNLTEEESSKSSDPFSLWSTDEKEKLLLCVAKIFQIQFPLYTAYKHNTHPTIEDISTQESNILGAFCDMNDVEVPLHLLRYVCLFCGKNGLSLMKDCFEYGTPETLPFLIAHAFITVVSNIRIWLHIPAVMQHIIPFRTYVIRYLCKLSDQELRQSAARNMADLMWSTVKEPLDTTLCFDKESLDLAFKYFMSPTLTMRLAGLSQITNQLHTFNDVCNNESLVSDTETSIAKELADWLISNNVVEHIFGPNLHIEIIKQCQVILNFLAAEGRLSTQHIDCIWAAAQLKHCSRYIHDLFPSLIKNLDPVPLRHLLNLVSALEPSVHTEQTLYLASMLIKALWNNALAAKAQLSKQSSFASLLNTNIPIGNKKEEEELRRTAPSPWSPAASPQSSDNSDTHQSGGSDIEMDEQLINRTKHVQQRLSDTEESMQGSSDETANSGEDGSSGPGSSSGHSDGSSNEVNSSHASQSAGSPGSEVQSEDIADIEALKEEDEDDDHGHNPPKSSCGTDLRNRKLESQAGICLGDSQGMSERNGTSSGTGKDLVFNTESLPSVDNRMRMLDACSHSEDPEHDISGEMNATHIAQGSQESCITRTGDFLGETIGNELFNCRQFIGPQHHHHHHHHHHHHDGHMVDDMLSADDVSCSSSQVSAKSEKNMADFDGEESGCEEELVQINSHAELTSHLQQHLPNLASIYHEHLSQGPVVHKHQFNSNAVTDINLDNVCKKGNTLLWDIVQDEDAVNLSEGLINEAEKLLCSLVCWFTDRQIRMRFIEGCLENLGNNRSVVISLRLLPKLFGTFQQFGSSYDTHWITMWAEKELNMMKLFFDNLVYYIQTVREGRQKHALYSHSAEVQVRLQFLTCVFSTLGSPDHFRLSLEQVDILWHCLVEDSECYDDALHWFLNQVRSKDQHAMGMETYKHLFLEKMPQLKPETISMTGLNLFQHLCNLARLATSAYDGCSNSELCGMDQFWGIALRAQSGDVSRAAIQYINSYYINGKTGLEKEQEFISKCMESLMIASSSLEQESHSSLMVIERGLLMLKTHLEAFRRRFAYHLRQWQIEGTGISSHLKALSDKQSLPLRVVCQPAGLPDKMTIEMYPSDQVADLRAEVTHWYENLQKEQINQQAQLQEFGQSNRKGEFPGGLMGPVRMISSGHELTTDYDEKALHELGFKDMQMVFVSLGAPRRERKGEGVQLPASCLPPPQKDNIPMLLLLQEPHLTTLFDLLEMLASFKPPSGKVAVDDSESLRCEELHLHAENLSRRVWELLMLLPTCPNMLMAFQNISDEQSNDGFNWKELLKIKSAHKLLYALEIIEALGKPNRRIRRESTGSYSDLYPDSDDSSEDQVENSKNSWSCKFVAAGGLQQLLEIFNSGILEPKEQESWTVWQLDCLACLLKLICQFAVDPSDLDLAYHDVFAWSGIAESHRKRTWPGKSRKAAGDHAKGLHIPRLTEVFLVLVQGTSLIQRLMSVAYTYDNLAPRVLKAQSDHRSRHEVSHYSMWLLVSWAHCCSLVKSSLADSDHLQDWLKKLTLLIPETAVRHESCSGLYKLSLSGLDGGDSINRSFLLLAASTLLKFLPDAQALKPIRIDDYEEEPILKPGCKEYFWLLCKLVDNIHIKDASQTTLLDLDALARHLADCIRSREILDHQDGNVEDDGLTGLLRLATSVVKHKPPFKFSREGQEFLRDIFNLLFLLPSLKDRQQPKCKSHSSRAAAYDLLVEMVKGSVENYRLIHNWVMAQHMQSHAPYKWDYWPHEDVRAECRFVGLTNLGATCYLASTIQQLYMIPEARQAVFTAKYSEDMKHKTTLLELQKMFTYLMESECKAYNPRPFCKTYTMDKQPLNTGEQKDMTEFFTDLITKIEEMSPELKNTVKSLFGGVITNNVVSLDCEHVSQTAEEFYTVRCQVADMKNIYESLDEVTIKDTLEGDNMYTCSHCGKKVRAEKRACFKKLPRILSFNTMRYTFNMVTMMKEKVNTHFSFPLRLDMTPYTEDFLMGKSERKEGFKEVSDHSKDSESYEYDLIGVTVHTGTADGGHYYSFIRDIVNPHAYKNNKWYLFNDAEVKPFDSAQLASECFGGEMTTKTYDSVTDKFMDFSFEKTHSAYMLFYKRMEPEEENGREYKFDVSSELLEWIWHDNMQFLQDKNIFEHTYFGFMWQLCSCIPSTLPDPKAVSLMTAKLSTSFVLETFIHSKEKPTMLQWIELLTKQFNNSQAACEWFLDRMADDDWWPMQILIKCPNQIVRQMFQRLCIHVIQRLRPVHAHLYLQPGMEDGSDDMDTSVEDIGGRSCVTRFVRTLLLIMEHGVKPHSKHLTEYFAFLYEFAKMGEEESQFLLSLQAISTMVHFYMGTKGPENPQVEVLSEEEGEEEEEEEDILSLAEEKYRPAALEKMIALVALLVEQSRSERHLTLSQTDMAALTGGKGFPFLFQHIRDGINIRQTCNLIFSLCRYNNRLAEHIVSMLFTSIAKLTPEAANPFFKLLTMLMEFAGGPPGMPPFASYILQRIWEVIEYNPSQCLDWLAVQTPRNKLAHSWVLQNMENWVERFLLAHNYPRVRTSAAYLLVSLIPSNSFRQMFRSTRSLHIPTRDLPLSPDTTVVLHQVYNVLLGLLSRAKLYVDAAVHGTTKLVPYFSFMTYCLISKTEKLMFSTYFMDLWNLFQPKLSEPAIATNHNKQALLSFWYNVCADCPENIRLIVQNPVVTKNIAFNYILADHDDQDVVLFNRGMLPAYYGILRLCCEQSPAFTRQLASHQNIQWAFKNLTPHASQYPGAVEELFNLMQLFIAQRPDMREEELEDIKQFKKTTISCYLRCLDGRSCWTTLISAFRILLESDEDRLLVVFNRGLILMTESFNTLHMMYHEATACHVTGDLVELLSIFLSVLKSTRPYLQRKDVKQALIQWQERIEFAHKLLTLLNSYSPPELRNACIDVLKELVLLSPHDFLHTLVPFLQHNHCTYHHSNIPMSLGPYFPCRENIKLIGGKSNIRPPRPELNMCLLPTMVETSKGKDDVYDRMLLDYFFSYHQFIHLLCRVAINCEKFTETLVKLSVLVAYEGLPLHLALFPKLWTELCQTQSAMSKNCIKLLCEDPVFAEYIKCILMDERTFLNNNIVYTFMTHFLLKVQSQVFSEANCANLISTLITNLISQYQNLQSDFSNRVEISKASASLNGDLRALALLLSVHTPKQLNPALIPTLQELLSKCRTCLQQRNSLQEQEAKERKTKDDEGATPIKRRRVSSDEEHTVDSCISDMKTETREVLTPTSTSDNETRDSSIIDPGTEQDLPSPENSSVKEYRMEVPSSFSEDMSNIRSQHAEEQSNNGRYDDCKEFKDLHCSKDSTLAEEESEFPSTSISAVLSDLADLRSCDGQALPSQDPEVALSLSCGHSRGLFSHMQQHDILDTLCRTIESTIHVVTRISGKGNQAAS
# Chain of UniProt A6NIH7 (A6NIH7 whole entry, looked up): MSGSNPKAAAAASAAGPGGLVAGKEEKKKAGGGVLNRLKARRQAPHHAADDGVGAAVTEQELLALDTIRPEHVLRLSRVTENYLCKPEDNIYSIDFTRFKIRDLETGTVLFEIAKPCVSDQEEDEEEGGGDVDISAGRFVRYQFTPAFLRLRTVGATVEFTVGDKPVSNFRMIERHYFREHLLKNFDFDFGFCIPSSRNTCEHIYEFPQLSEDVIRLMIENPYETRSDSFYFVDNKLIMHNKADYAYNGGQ
Target,log2 fold change (IRAK-1-4 Inhibitor I),log2 fold change (ibrutinib),log2 fold change [1],log2 fold change (ralimetinib),log2 fold change [2],log2 fold change [3],log2 fold change [4],log2 fold change (pinometostat),log2 fold change [5],log2 fold change [6],log2 fold change [7],log2 fold change [8],log2 fold change [9],log2 fold change [10],log2 fold change (Nexturastat A),log2 fold change (vemurafenib),log2 fold change [11],log2 fold change [12],log2 fold change (givinostat),log2 fold change (barasertib)
UBE2J1 (UniProt Q9Y385),-0.447,0.013,-0.077,-0.02,-0.106,-0.284,0.188,0.096,0.101,-0.047,-0.133,-0.016,0.107,0.04,-0.077,-0.087,-0.071,-0.262,0.098,-0.047
VTI1B (UniProt Q9UEU0),-0.074,0.027,-0.033,-0.081,0.08,-0.261 (active),0.002,-0.057,-0.001,0.012,-0.038,0.006,-0.008,-0.014,0.036,-0.03,0.009,-0.034,-0.04,-0.007
UBE2E3 (UniProt Q969T4),0.106,-0.059,-0.027,0.069,-0.046,-0.08,-0.039,0.096,-0.019,0.066,0.028,-0.059,0.053,0.08,-0.098,-0.013,0.08,0.022,0.116,0.013
UNC119B (UniProt A6NIH7),0.113,0.08,0.028,0.014,,0.272,0.088,0.126,-0.048,-0.047,0.293,-0.057,0.241,-0.017,,0.023,-0.047,-0.108,0.12,-0.029
UBIAD1 (UniProt Q9Y5Z9),0.012,-0.009,-0.055,-0.032,,-0.069,0.029,-0.104,-0.04,0.047,-0.03,0.059,0.004,0.015,,0.07,0.093,0.023,0.043,0.023
VPS53 isoform 4 (UniProt Q5VIR6),-0.035,0.011,-0.046,-0.022,-0.101,-0.142,0.095,0.076,-0.032,0.036,-0.037,-0.053,0.01,-0.031,0.022,0.046,0.003,0.03,0.045,0.045
TXNL4B (UniProt Q9NX01),0.132,-0.065,-0.071,-0.057,,-0.02,0.074,-0.053,0.026,0.067,-0.037,-0.088,-0.002,-0.04,,0.453 (active),0.024,-0.06,0.014,0.306
UTP3 (UniProt Q9NQZ2),-0.053,0.072,0.031,0.021,0.062,-0.062,0.253,0.159,,-0.571,-0.016,0.008,-0.094,-0.048,0.308,0.004,0.022,0.101,0.075,-0.08
VPS11 (UniProt Q9H270),0.115,-0.038,-0.032,0.038,-0.069,-0.375 (active),0.062,0.011,0.016,0.031,0.016,-0.003,0.002,0.076,0.107,0.016,0.073,0.031,-0.058,0.017
USP34 (UniProt Q70CQ2),0.005,-0.091,-0.033,-0.017,-0.14,-0.114,-0.016,0.079,-0.04,-0.176,-0.02,-0.094,0.077,0,-0.12,0.08,0.032,0.052,0.094,0.069
U2AF1L5 (UniProt P0DN76),0.042,-0.032,-0.389,,,-0.19,,0.014,-0.209,-0.067,,,,-0.036,,0.019,,0.06,0.563,-0.127
TMEM179B (UniProt Q7Z7N9),0.04,-0.05,-0.061,-0.008,-0.24,-0.011,-0.021,-0.024,0.017,0.019,-0.233,-0.003,0.011,0.027,0.378,,0.053,-0.021,-0.118,0.045
TPM2 (UniProt P07951),0.013,-0.018,0.027,0.059,-0.053,0.037,-0.163,-0.1,0.079,-0.103,0.048,-0.019,-0.047,0.212,-0.138,0.03,0.001,0.405,-0.011,0.04
WDR37 isoform 2 (UniProt Q9Y2I8),0.144,-0.06,-0.39 (active),-0.063,-0.118,-0.011,0.126,-0.029,-0.015,0.144,0.013,0.068,-0.019,-0.138,0.039,0.01,0.012,0.028,-0.018,0.04
TMEM8A (UniProt Q9HCN3),,0.06,,-0.131,,-0.445 (active),-0.036,,0.007,0.044,0.101,0.017,-0.047,,,-0.003,-0.073,-0.077,0.014,-0.189
UBXN10 (UniProt Q96LJ8),0.027,0.054,,-0.045,-0.145,-0.017,0.038,0.058,0.026,0.085,0.007,-0.026,-0.071,0.037,0.107,-0.264,-0.024,-0.115,0.059,-0.068
UBAP2L (UniProt F8W726),,0.017,,,,-0.002,,,0.145,0.136,,,-0.093,,,,0.004,0.014,-0.067,-0.058
USP48 (UniProt Q86UV5),,-0.07,,,,-0.246,,,0.05,,-0.096,,,,,,,-0.232,0.237,0.252
